# Source: PubChem BioAssay (National Center for Advancing Translational Sciences (NCATS))
# In the library only some 10% were active in any assay of this set; here they are far more common.
# BAZ2B inh – qHTS Assay for Inhibitors of BAZ2B | Bromodomain adjacent to zinc finger domain protein 2B (Homo sapiens), Q9UIF8 | AlphaScreen BAZ2B-H3K14Ac peptide displacement | Potency, µM (titrated, usually from 114 µM), for inactives: top-dose activity change, negative = inhibition, actives largely listed as inhibitors | 4.4% of 360,000 active; also: potency is read from the fitted curve at half-maximal effect; % is scaled to controls: 0 for no effect and ±100 for the full control effect; nearly all actives have a fitted effect of over 60% in size
#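 Inhibition is scored as reduced AlphaScreen emission. The BAZ2B/b-H3(5-23)K14Ac complex (50 nM each) in PBS pH 7.4, 0.01% Tween-20 meets compound (up to 110 uM) for 30 min at RT before bead addition.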
# G9a block – qHTS Assay for Inhibitors of Histone Lysine Methyltransferase G9a; AID 504332, 2011; Potency, µM (titrated, usually from 102 µM), inactives show at the top dose activity, negative = inhibition, hits mostly inhibitors; Histone-lysine N-methyltransferase EHMT2 (Homo sapiens), Q96KQ7; 8.8% of 350,000 active; G9a H3K9 monomethylation, AlphaScreen, 2 h; also: potency is read from the fitted curve at half-maximal effect; % is scaled to controls: 0 for no effect and ±100 for the full control effect; nearly all actives have a fitted effect of over 75% in size
#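 Chemiluminescent proximity detection of H3K9 monomethylation, read after 10 min bead incubation in the dark. Reaction: 20 nM G9a, 500 nM biotin-H3K9 peptide, 20 uM SAM cofactor, 2 h, room temperature, following 15 min enzyme-compound preincubation.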
# HP1b chromo inh – HTS for Inhibitors of HP1-beta Chromodomain Interactions with Methylated Histone Tails. AlphaScreen HP1-beta / biotin-H3K9me3 peptide binding. Potency, µM (doses to about 114 µM), for inactives: top-dose activity change, negative = inhibition, actives largely listed as inhibitors. 0.56% of 390,000 active; also: potency is read from the fitted curve at half-maximal effect; nearly all actives have a fitted effect of over 70% in size
#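 Compound inhibition of the preformed complex between 50 nM HP1-beta and 50 nM biotinylated H3K9me3 peptide was read by AlphaScreen. Buffer was PBS pH 7.4 with 0.01% Tween-20. Incubations ran 30 min at room temperature, with 10 ug/mL donor/acceptor beads.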
# JMJD2A Tudor – qHTS Assay for Inhibitors of JMJD2A-Tudor Domain | Lysine-specific demethylase 4A (Homo sapiens), O75164 | AlphaScreen JMJD2A-Tudor / H3K4me3 peptide binding | Potency, µM (top dose mostly 114 µM), for inactives: top-dose activity change, negative = inhibition, actives largely listed as inhibitors | 4.4% of 390,000 active; also: potency is read from the fitted curve at half-maximal effect; % is scaled to controls: 0 for no effect and ±100 for the full control effect; nearly all actives have a fitted effect of over 50% in size
# Six1-Eya2 inh – qHTS Assay for Inhibitors of the Six1/Eya2 Interaction | AlphaScreen GST-Six1/His-Eya2 binding, biochemical; hits give low values | 0.56% of 360,000 active | Homeobox protein SIX1 (Homo sapiens) + Protein phosphatase EYA2 (Homo sapiens), … | activity change, % (concentration not given with the values); in the data active = activity change below about -65%; inconclusive = mostly about -30% to -63%; also: % is scaled to controls: 0 for no effect and ±100 for the full control effect
#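 AlphaScreen with GST-Six1 and His-Eya2 (5X mix: 250 nM and 500 nM), glutathione donor and nickel acceptor beads; buffer 50 mM Tris pH 8.0, 300 mM NaCl, 1 mM TCEP; 1 h at 37 C in the dark.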
# CtBP-E1A blk – qHTS Assay for Inhibitors of the CtBP/E1A Interaction. AlphaScreen GST-E1A/His-CtBP binding, 1536-well; hits give low values. activity change, % (concentration not given with the values). AID 651724, 2012. 0.49% of 340,000 active; in the data active = activity change below about -65%; inconclusive = mostly about -30% to -63%; also: % is scaled to controls: 0 for no effect and ±100 for the full control effect
#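 GST-E1A and His-tagged CtBP (125 nM each as 5X stock) were preincubated with pin-transferred compound for 2 h at 37 °C in the dark, then glutathione donor and nickel acceptor beads were added for 1 h before AlphaScreen reading.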
# Numbers without * were called inactive; ? = inconclusive; / = not tested or not shown; ! = a repeat was not active; [ ] = another dose, or the depositor's remark. Unless noted, calls follow the shape of the dose curve; as a rule, active = well fitted inhibition curve with a large enough effect; inconclusive = small, poorly fitted or top-dose-only effect; inactive = no such curve, though single readings can be large or run the other way.
SMILES,BAZ2B inh,G9a block,HP1b chromo inh,JMJD2A Tudor,Six1-Eya2 inh,CtBP-E1A blk
COc1cc(/C=N/n2c(C3CCCCC3)n[nH]c2=S)cc(Br)c1O,-28.6%,25.1µM*,18.3%,12.6µM*,2.5,1.5
Cc1cc(C(=O)OCC(=O)NC2CCCCC2)c(C)o1,?,3.4%,21.0%,-12.7%,7.0,1.0
CCOc1ccccc1NC(=O)c1c(NCc2sccc2C)sc2c1CCC(C)C2 (configuration not stated),-28.8%,-29.4%[59 µM],-3.5%,-28.5%,/,/
O=C(NCc1ccccc1)c1cccc(NC(=O)c2ccco2)c1,7.7%,-23.5%,3.1%,-15.6%,-2.3,-5.2
CCN(CC)CCN1C(=O)C(=O)/C(=C(/O)c2c(C)[nH]c(C(=O)OC)c2C)C1c1ccccc1 (configuration not stated),1.0%,7.8%[12.7 µM],18.3%,-18.0%,3.0,-4.5
CCC(=O)N1c2ccccc2CC1C(=O)NCCc1ccccc1C (configuration not stated),-3.3%,20.1%[59 µM],11.7%,-9.6%,/,/
O=C(NCc1ccccc1)n1cc(P(=S)(c2ccccc2)c2ccccc2)c2ccccc21,/,/,/,-10.9%,/,/
Cc1cc(C)n2c(Nc3c(C)cccc3C)c(-c3ccccn3)nc2n1,/,/,/,/,-90.0*,?
CCOC(=O)c1cccc(NC(=O)CC2C(=O)N(c3ccc(C)cc3)C(=O)N2Cc2cccc(OC)c2)c1 (configuration not stated),-11.0%,?,19.0%,-15.2%,/,/
COc1cccc(NC(=O)/C=C/c2ccc([N+](=O)[O-])cc2)c1,?,7.94µM*,-13.3%,-33.8%,-18.0,-22.2
COc1ccccc1NC(=O)CN1CCN(CC(=O)Nc2ccc(F)cc2)CC1,8.9%,?,40.0%,-2.9%,7.4,2.5
COc1ccc(N/N=C(\C#N)C(N)=O)cc1,-4.8%,8.91µM*,-13.6%,-34.3%,2.5,-9.8
Cc1ccc(S(=O)Cc2ccc(C(=O)NCc3ccc(OC(C)C)cc3)o2)cc1 (configuration not stated),-12.3%,-32.7%[59 µM],2.2%,-19.0%,/,/
Cc1ccnc2nc(C(=O)NC3=NCCS3)nn12,-28.5%,21.6%,37.1%,-35.6%,20.1,23.4
COc1cccc(-n2c(CN3CCN(c4ccccc4)CC3)nc3ccc([N+](=O)[O-])cc3c2=O)c1,?,20µM*,-8.1%,?,-19.8,-13.8
CCc1ccc(-c2cc(N)n(-c3ccccc3)n2)cc1,/,44.7µM*,?,?,-0.9,-4.8
COCc1cc(C2C(C(=O)c3ccco3)=C(O)C(=O)N2CCOCCO)ccc1O (configuration not stated),?,?,-7.1%,50.1µM*,3.4,5.8
O=C(NNC(=O)c1cc2ccccc2oc1=O)c1ccccc1,3.2%,31.6µM*,?,-8.8%,11.7,6.3
Cc1ccc(C(=O)NCCCNc2ccccc2[N+](=O)[O-])cc1,?,56.2µM*,0.7%,89.1µM*,-12.4,-4.3
O=C(Cn1ncn2c(cc3sccc32)c1=O)NCCc1ccccc1,0.3%,-4.7%[59 µM],14.7%,-6.5%,/,/
O=[N+]([O-])c1cc(C(F)(F)F)cc([N+](=O)[O-])c1NCc1cccnc1,-27.8%,50.1µM*,-19.5%,-33.2%,-1.0,-1.7
COc1ccccc1CNC(=O)CCCCn1c(=O)c2ccccc2n(Cc2c(C)cc(C)cc2C)c1=O,-0.8%,-26.8%[59 µM],8.5%,-8.9%,/,/
COc1ccc2c(c1)nc(SCC(=O)c1cccs1)n2C,-18.2%[57.1 µM],44.7µM*,1.5%,79.4µM*,-3.6,6.3
Cc1cccc(-c2nc3c4ccccc4n(Cc4cccc(Cl)c4)c(=O)n3n2)c1,-7.7%,4.5%[59 µM],-0.6%,-14.7%,/,/
Cc1ccc2cc3cc(C(=O)NCCCN4CCCCCC4)oc3nc2c1,-5.7%,44.7µM*,11.2%,-13.3%,-19.7,-12.7
